Reference: PubChem BioAssay AID1159580 (chemical genetic matrix, 2015)
The whole screen tested about 5,500 compounds, of which about 2,000 (36%) were called active. About 18% were inconclusive and are not listed. Rule as the data show it: active = normalized growth mostly below about 0.91 (no sharp cut-off); inconclusive = no clear call, values can overlap the other calls; inactive = mostly above about 0.92. This is one part of the list.

Assay: chemical genetic growth profiling, strain panel (AID 1159580);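 also: tested at 20 µM; growth read once vehicle control cultures reached saturation at 30 °C; 1 = growth at the plate median or of vehicle wells; lower values mean less growth of the strain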
Conditions: growth OD

Measured: normalized growth

COC1=CC23CCCN2CCc2cc4c(cc2C3C1O)OCO4 (centres undefined)
inactive: S. cerevisiae deletion strains, locus YJL187C, strain SWE1, active compounds read low 1.02 | S. cerevisiae deletion strains, locus YJR043C, strain POL32, active compounds read low 0.999 | S. cerevisiae deletion strains, locus YJR066W, strain TOR1, active compounds read low 0.92 | S. cerevisiae deletion strains, locus YJR075W, strain HOC1, active compounds read low 1.01 | S. cerevisiae deletion strains, locus YKL009W, strain mrt4, active compounds read low 1.01 | S. cerevisiae deletion strains, locus YKL068W, active compounds read low 1 | S. cerevisiae deletion strains, locus YKL085W, strain MDH1 (second series), active compounds read low 1.01 | S. cerevisiae deletion strains, locus YKL085W, strain MDH1, active compounds read low 1.01 | S. cerevisiae deletion strains, locus YKL160W, strain elf1, active compounds read low 1.02 | S. cerevisiae deletion strains, locus YKL190W, strain CNB1, active compounds read low 1 | S. cerevisiae deletion strains, locus YKR001C, strain vps1, active compounds read low 1.01 | S. cerevisiae deletion strains, locus YKR026C, strain gcn3, active compounds read low 1.02 | S. cerevisiae deletion strains, locus YKR091W, strain srl3, active compounds read low 1.02 | S. cerevisiae deletion strains, locus YLL001W, strain dnm1, active compounds read low 1.02 | S. cerevisiae deletion strains, locus YLL026W, active compounds read low 1.02 | S. cerevisiae deletion strains, locus YLL041C, strain sdh2, active compounds read low 1.02 | S. cerevisiae deletion strains, locus YLR027C, strain aat2, active compounds read low 1.01 | S. cerevisiae deletion strains, locus YLR039C, strain RIC1, active compounds read low 1.04 | S. cerevisiae deletion strains, locus YLR058C, strain SHM2, active compounds read low 1 | S. cerevisiae deletion strains, locus YLR102C, strain apc9, active compounds read low 1 | S. cerevisiae deletion strains, locus YLR113W, strain HOG1, active compounds read low 0.959 | S. cerevisiae deletion strains, locus YLR221C, strain rsa3, active compounds read low 1.03 | S. cerevisiae deletion strains, locus YLR258W, strain gsy2, active compounds read low 1.02 | S. cerevisiae deletion strains, locus YLR262C, strain YPT6 (second series), active compounds read low 1.04 | S. cerevisiae deletion strains, locus YLR262C, strain YPT6, active compounds read low 1.04 | S. cerevisiae deletion strains, locus YLR268W, strain sec22, active compounds read low 1.02 | S. cerevisiae deletion strains, locus YLR320W, strain mms22, active compounds read low 1.05 | S. cerevisiae deletion strains, locus YLR330W, strain CHS5, active compounds read low 1 | S. cerevisiae deletion strains, locus YLR342W, strain FKS1 (second series), active compounds read low 0.997 | S. cerevisiae deletion strains, locus YLR342W, strain FKS1, active compounds read low 1.02 | S. cerevisiae deletion strains, locus YLR357W, strain rsc2, active compounds read low 1.06 | S. cerevisiae deletion strains, locus YLR370C, strain arc18, active compounds read low 1.03 | S. cerevisiae deletion strains, locus YLR371W, strain rom2, active compounds read low 1.01 | S. cerevisiae deletion strains, locus YLR384C, strain iki3, active compounds read low 1.02 | S. cerevisiae deletion strains, locus YLR418C, strain cdc73, active compounds read low 0.992 | S. cerevisiae deletion strains, locus YML016C, strain PPZ1, active compounds read low 1 | S. cerevisiae deletion strains, locus YML032C, strain rad52, active compounds read low 0.98 | S. cerevisiae deletion strains, locus YML120C, strain ndi1, active compounds read low 1.02 | S. cerevisiae deletion strains, locus YML124C, strain tub3, active compounds read low 1 | S. cerevisiae deletion strains, locus YMR058W, strain fet3, active compounds read low 1.03 | S. cerevisiae deletion strains, locus YMR078C, strain ctf18, active compounds read low 1.01 | S. cerevisiae deletion strains, locus YMR125W, strain sto1, active compounds read low 1.04 | S. cerevisiae deletion strains, locus YMR129W, active compounds read low 1.02 | S. cerevisiae deletion strains, locus YMR205C, strain PFK2, active compounds read low 1.05 | S. cerevisiae deletion strains, locus YMR223W, strain ubp8, active compounds read low 1.01 | S. cerevisiae deletion strains, locus YMR231W, strain pep5, active compounds read low 1.02 | S. cerevisiae deletion strains, locus YMR307W, strain GAS1, active compounds read low 0.984 | S. cerevisiae deletion strains, locus YNL067W, strain RPL9B, active compounds read low 0.99 | S. cerevisiae deletion strains, locus YNL071W, strain lat1, active compounds read low 1.02 | S. cerevisiae deletion strains, locus YNL183C, strain NPR1, active compounds read low 0.926 | S. cerevisiae deletion strains, locus YNL209W, strain ssb2, active compounds read low 1.02 | S. cerevisiae deletion strains, locus YNL233W, strain BNI4, active compounds read low 0.989 | S. cerevisiae deletion strains, locus YNL248C, strain rpa49, active compounds read low 1.04 | S. cerevisiae deletion strains, locus YNL250W, strain rad50, active compounds read low 1.01 | S. cerevisiae deletion strains, locus YNL271C, strain bni1, active compounds read low 1.01 | S. cerevisiae deletion strains, locus YNL298W, strain CLA4, active compounds read low 1.01 | S. cerevisiae deletion strains, locus YNL307C, strain MCK1, active compounds read low 1.01 | S. cerevisiae deletion strains, locus YNL322C, strain KRE1 (second series), active compounds read low 1.02 | S. cerevisiae deletion strains, locus YNR049C, strain mso1, active compounds read low 1.05 | S. cerevisiae deletion strains, locus YNR052C, strain pop2, active compounds read low 1 | S. cerevisiae deletion strains, locus YOL012C, strain htz1 0.879 | S. cerevisiae deletion strains, locus YOL147C, strain pex11, active compounds read low 1.01 | S. cerevisiae deletion strains, locus YOR001W, strain rrp6, active compounds read low 1.04 | S. cerevisiae deletion strains, locus YOR061W, strain CKA2, active compounds read low 1.01 | S. cerevisiae deletion strains, locus YOR069W, strain VPS5, active compounds read low 1.01 | S. cerevisiae deletion strains, locus YOR070C, strain gyp1, active compounds read low 1.02 | S. cerevisiae deletion strains, locus YOR080W, strain dia2, active compounds read low 1.03 | S. cerevisiae deletion strains, locus YOR083W, strain WHI5, active compounds read low 1.03 | S. cerevisiae deletion strains, locus YOR106W, strain vam3, active compounds read low 1.03 | S. cerevisiae deletion strains, locus YOR136W, strain idh2, active compounds read low 1.01 | S. cerevisiae deletion strains, locus YOR144C, strain elg1, active compounds read low 1.01 | S. cerevisiae deletion strains, locus YOR184W, strain ser1, active compounds read low 0.999 | S. cerevisiae deletion strains, locus YOR231W, strain MKK1, active compounds read low 0.972 | S. cerevisiae deletion strains, locus YOR265W, strain rbl2, active compounds read low 1.05 | S. cerevisiae deletion strains, locus YOR270C, strain vph1, active compounds read low 1.09 | S. cerevisiae deletion strains, locus YOR290C, strain snf2, active compounds read low 1 | S. cerevisiae deletion strains, locus YOR316C, strain cot1, active compounds read low 1.01 | S. cerevisiae deletion strains, locus YPL051W, strain arl3, active compounds read low 1.02 | S. cerevisiae deletion strains, locus YPL055C, strain LGE1, active compounds read low 0.999 | S. cerevisiae deletion strains, locus YPL078C, strain atp4, active compounds read low 1.03 | S. cerevisiae deletion strains, locus YPL106C, strain sse1, active compounds read low 1.03 | S. cerevisiae deletion strains, locus YPL240C, strain hsp82, active compounds read low 1.02 | S. cerevisiae deletion strains, locus YPL256C, strain CLN2, active compounds read low 0.949 | S. cerevisiae deletion strains, locus YPR119W, strain clb2, active compounds read low 1 | S. cerevisiae deletion strains, locus YPR141C, strain kar3, active compounds read low 1.01 | S. cerevisiae deletion strains, locus YPR163C, strain tif3, active compounds read low 1.01 | S. cerevisiae deletion strains, locus YPR167C, strain met16, active compounds read low 0.998 | S. cerevisiae deletion strains, strain wtn01, active compounds read low 1.02 | S. cerevisiae strains, strain wild type, active compounds read low 1
